# Experimental data published in the supplement of paper PMC9135407.
# Several values for one entry are separate records, joined by “and”; a condition that tells them apart may be missing. Identical values can stand only once. Counter-ions that a name gives are not always drawn. About 620 (11%) of roughly 5,800 compounds showed activity. Many of the other results were omitted from the sample, so actives are more common in it than they were. Values without a mark were called inactive.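 How the source made its calls: active = score above a cut-off or among the top three wells of a plate; in these data no inactive exceeds 0.85.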
# Test system: primary human hepatic stellate cells (donor 1)
# Test: scaled lipid accumulation score (0 = DMSO-like, 1 = nortriptyline-like); higher = stronger HSC inactivation (lipid re-accumulation), active = hit call of the paper
# Conditions: 48 h
# [1] = library stock concentration: 1 mM
# [2] = library stock concentration: 400 uM
# [3] = library stock concentration: 2 mM
# [4] = library stock concentration: 10 mM
# [5] = library stock concentration: 3.33 mM
# [6] = library stock concentration: 80 uM
structure (smiles),measurement,setting,value
CCCCCCCC/C=C\CCCCCCCC(=O)OCC [Oleic Acid ethyl ester],scaled lipid accumulation score,[1],0.015
O=C(CO)N1CCC(c2n[nH]c(-c3ccc(Cl)cc3)c2-c2ccncn2)CC1,scaled lipid accumulation score,[2],≤ -0.005
same,scaled lipid accumulation score,[3],≤ -0.005
same,scaled lipid accumulation score,[4],≤ -0.005
Cl.O[C@H](CNC[C@@H](O)[C@H]1CCc2cc(F)ccc2O1)[C@@H]1CCc2cc(F)ccc2O1 [Nebivolol hydrochloride],scaled lipid accumulation score,[4],0.861 (active)
OC(CNCC(O)C1CCc2cc(F)ccc2O1)C1CCc2cc(F)ccc2O1 (centres undefined) [Nebivolol],scaled lipid accumulation score,[5],0.769
same,scaled lipid accumulation score,[4],≤ 0
CCCCCC(=O)/C=C/[C@@H]1[C@H](C/C=C\CCCC(=O)O)[C@H](O)C[C@H]1O [8-iso-15-keto Prostaglandin F2.beta.],scaled lipid accumulation score,[1],≤ 0
COC(=O)c1ccc(O)c2nc3c(C=O)c(O)cc(O)c3nc12 [Lomofungin],scaled lipid accumulation score,library stock concentration: 6.4 mM,≤ -0.006
Cn1cc(C(=O)OCC2CCN(CCNS(C)(=O)=O)CC2)c2ccccc21 [listing 1 of 2 here],scaled lipid accumulation score,[4],0.925 (active)
Cn1cc(C(=O)OCC2CCN(CCNS(C)(=O)=O)CC2)c2ccccc21 [listing 2 of 2 here],scaled lipid accumulation score,[4],0.41
COc1[nH]c2ccc(F)cc2c1C(=O)OCC1CCN(CCNS(C)(=O)=O)CC1.NS(=O)(=O)O,scaled lipid accumulation score,[4],0.298
C/C=C1\[C@H]2C=C(C)C[C@]1(N)c1ccc(=O)[nH]c1C2 [(-)-Huperzine A],scaled lipid accumulation score,library stock concentration: 20.6 mM,0.185
C/C=C1\[C@H]2C=C(C)C[C@]1(N)c1ccc(=O)[nH]c1C2,scaled lipid accumulation score,[4],≤ 0
CC(C)(C)C(=O)Nc1ccccc1 [N-Pivaloylaniline],scaled lipid accumulation score,[1],0.066
CC(C)=CCC/C(C)=C/CC/C(C)=C/CC[C@]1(C)CCc2cc(O)cc(C)c2O1 [.delta.-Tocotrienol],scaled lipid accumulation score,[1],≤ 0
CC(C)[C@@H]1NC(=O)[C@H](Cc2ccccc2)NC(=O)[C@@H](CC(=O)O)NC(=O)CNC(=O)[C@H](CCCN=C(N)N)NC1=O [Cyclo [Arg-Gly-Asp-D-Phe-Val]],scaled lipid accumulation score,library stock concentration: 8.7 mM,≤ -0.003
CN[C@H]1CC[C@@H](c2ccc(Cl)c(Cl)c2)c2ccccc21 [Sertraline] [listing 1 of 2 here],scaled lipid accumulation score,,1.23 (active)
CN[C@H]1CC[C@@H](c2ccc(Cl)c(Cl)c2)c2ccccc21 [Sertraline HCl],scaled lipid accumulation score,[5],0.103
same,scaled lipid accumulation score,[4],0.033
CN[C@H]1CC[C@@H](c2ccc(Cl)c(Cl)c2)c2ccccc21 [Sertraline] [listing 2 of 2 here],scaled lipid accumulation score,[4],0.147 and 0.63
CN[C@H]1CC[C@@H](c2ccc(Cl)c(Cl)c2)c2ccccc21 [Sertraline hydrochloride],scaled lipid accumulation score,library stock concentration: 5.8 mM,0.777
same,scaled lipid accumulation score,[4],≤ -0.055 and 0.281 and 0.318
CC(C)[C@H](NC(=O)CNC(=O)OC(C)(C)C)C(=O)N[C@H](C=O)C(C)C,scaled lipid accumulation score,library stock concentration: 14 mM,0.022
COC(=O)[C@H]1[C@H]2C[C@@H]3c4[nH]c5cc(OC)ccc5c4CCN3C[C@H]2C[C@@H](OC(=O)/C=C/c2cc(OC)c(OC)c(OC)c2)[C@@H]1OC [Rescinnamin],scaled lipid accumulation score,,0.478
COC(=O)[C@H]1[C@H]2C[C@@H]3c4[nH]c5cc(OC)ccc5c4CCN3C[C@H]2C[C@@H](OC(=O)c2cc(OC)c(OC)c(OC)c2)[C@@H]1OC [Reserpine] [listing 1 of 3 here],scaled lipid accumulation score,[4],1.18 (active)
CCOC(=O)Oc1c(OC)cc(C(=O)O[C@@H]2C[C@@H]3CN4CCc5c([nH]c6cc(OC)ccc56)[C@H]4C[C@@H]3[C@H](C(=O)OC)[C@H]2OC)cc1OC [Syrosingopine],scaled lipid accumulation score,,0.248
COC(=O)[C@H]1[C@H]2C[C@@H]3c4[nH]c5cc(OC)ccc5c4CCN3C[C@H]2C[C@@H](OC(=O)c2cc(OC)c(OC)c(OC)c2)[C@@H]1OC [Reserpine] [listing 2 of 3 here],scaled lipid accumulation score,,≤ 0
same,scaled lipid accumulation score,[4],0.574 and 0.771
COc1ccc2c3c([nH]c2c1)[C@H]1C[C@H]2[C@H](C[C@@H](O)[C@H](OC)[C@H]2C(=O)O)CN1CC3 [Reserpinic acid hydrochloride],scaled lipid accumulation score,,≤ 0
COC(=O)[C@H]1[C@H]2C[C@@H]3c4[nH]c5cc(OC)ccc5c4CCN3C[C@H]2C[C@@H](OC(=O)c2cc(OC)c(OC)c(OC)c2)[C@@H]1OC [Reserpine] [listing 3 of 3 here],scaled lipid accumulation score,[4],0.944 (active)
CC1/C=C/C=C/C=C/C=C/C=C/C=C/C=C/C(OC2O[C@H](C)[C@@H](O)[C@H](N)[C@@H]2O)CC(O)C(C(=O)O)C(O)CC(=O)CC(O)CC(O)CC(O)CC(=O)CCCC(=O)CC(=O)OC1C(C)CC(C)C(O)CC(=O)c1ccc(N)cc1 (some centres undefined),scaled lipid accumulation score,[4],≤ 0
CCN(CC)CC1CCCCN1CC(=O)N1c2ccccc2C(=O)Nc2cccnc21 (centres undefined),scaled lipid accumulation score,[4],≤ 0 and ≤ -0.006
CCCCC/C=C\CC1OC1C/C=C\C/C=C\CCCC(=O)O (centres undefined),scaled lipid accumulation score,library stock concentration: 100 uM,≤ -0.021
O=C(O)CCC/C=C\C[C@@H]1[C@@H](/C=C/[C@@H](O)COc2ccccc2)[C@H](O)C[C@@H]1O [16-phenoxy tetranor Prostaglandin F2.alpha.],scaled lipid accumulation score,[1],≤ 0
CCN1CCN(c2ccc(Nc3cc(N(C)C(=O)Nc4c(Cl)c(OC)cc(OC)c4Cl)ncn3)cc2)CC1,scaled lipid accumulation score,[6],≤ -0.009
same,scaled lipid accumulation score,[2],≤ -0.009
same,scaled lipid accumulation score,[3],0.01
same,scaled lipid accumulation score,[4],0.291
COc1ccc(-c2cc3nccn3c(Nc3ncccc3C(N)=O)n2)cc1OC,scaled lipid accumulation score,[6],0.088
same,scaled lipid accumulation score,[2],≤ -0.009
same,scaled lipid accumulation score,[3],0.133
same,scaled lipid accumulation score,[4],0.349
CCC[C@H](Nc1nc(-c2ccc(NC(=O)NCC)c(OC)c2)ncc1C)c1cccnc1 [CYT997 (Lexibulin)],scaled lipid accumulation score,[5],0.682
same,scaled lipid accumulation score,[4],0.758
C[N+](C)(C)CCO.[Cl-] [Choline chloride],scaled lipid accumulation score,[4],≤ -0.027
same,scaled lipid accumulation score,library stock concentration: 14.3 mM,≤ 0
C[N+](C)(C)CCO.[Cl-] [Choline Chloride],scaled lipid accumulation score,[5],≤ 0
same,scaled lipid accumulation score,[4],0.043
N#CC(=Cc1ccc2[nH]ccc2c1)C(N)=C(C#N)C#N,scaled lipid accumulation score,library stock concentration: 19.3 mM,0.606
COc1ccc(C2=N[C@@H](c3ccc(Cl)cc3)[C@@H](c3ccc(Cl)cc3)N2C(=O)N2CCNC(=O)C2)c(OC(C)C)c1 [Nutlin-3],scaled lipid accumulation score,[5],0.168
same,scaled lipid accumulation score,[4],0.829
COc1ccc(C2=N[C@@H](c3ccc(Cl)cc3)[C@H](c3ccc(Cl)cc3)N2C(=O)N2CCNC(=O)C2)c(OC(C)C)c1 [Nutlin-3a],scaled lipid accumulation score,[4],0.954 (active)
COc1ccc(C2=NC(c3ccc(Cl)cc3)C(c3ccc(Cl)cc3)N2C(=O)N2CCNC(=O)C2)c(OC(C)C)c1 (centres undefined) [Nutlin-3b],scaled lipid accumulation score,[5],≤ -0.009
same,scaled lipid accumulation score,[4],≤ 0
COc1ccc(C2=NC(c3ccc(Cl)cc3)C(c3ccc(Cl)cc3)N2C(=O)N2CCNC(=O)C2)c(OC(C)C)c1 (centres undefined) [Nutlin-3a],scaled lipid accumulation score,[5],0.207
COc1ccc(C2=N[C@@H](c3ccc(Cl)cc3)[C@@H](c3ccc(Cl)cc3)N2C(=O)N2CCNC(=O)C2)c(OC(C)C)c1,scaled lipid accumulation score,[1],≤ 0
CCCCCCCCCCCCCCCCCCOCC(O)COP(=O)([O-])OCC[N+](C)(C)C (centres undefined),scaled lipid accumulation score,[1],≤ 0
CCCCCCCCCCCCCCCCCC(=O)OCC [Stearic Acid ethyl ester],scaled lipid accumulation score,[1],≤ 0
O=C(NCCN1CCOCC1)c1ccc(Cl)cc1,scaled lipid accumulation score,[5],≤ 0
same,scaled lipid accumulation score,[4],≤ 0
O=C(NCCN1CCOCC1)c1ccc(Cl)cc1 [Moclobemide],scaled lipid accumulation score,,0.059
same,scaled lipid accumulation score,[4],0.047
O=C(NCCN1CCOCC1)c1ccc(Cl)cc1 [4-Chloro-N-(2-morpholin-4-yl-ethyl)-benzamide],scaled lipid accumulation score,[4],≤ 0
O=C1C(Cl)=C(NCCN2CCOCC2)C(=O)c2ncccc21,scaled lipid accumulation score,[4],1.04 (active)
c1ccc2c(c1)CCCc1cc(NCCN3CCOCC3)nnc1-2,scaled lipid accumulation score,,0.038
CN1Cc2sccc2C(c2ccc(O)c(O)c2)C1 (centres undefined),scaled lipid accumulation score,[4],0.005
CC(=O)N[C@@H](CSC/C=C(\C)CC/C=C(\C)CCC=C(C)C)C(=O)O [Acetyl (N)-s-farnesyl-l-cysteine],scaled lipid accumulation score,library stock concentration: 13.6 mM,≤ -0.021
CC(=O)N[C@@H](CSC/C=C(\C)CC/C=C(\C)CCC=C(C)C)C(=O)O [N-acetyl-S-farnesyl-L-Cysteine],scaled lipid accumulation score,[1],≤ 0
CS(=O)(=O)Nc1c(O)ccc2c1CCCC2C1=NCCN1 (centres undefined),scaled lipid accumulation score,[4],0.027
COc1cc(C=C(C#N)C(N)=O)cc(CSc2nc3ccccc3s2)c1O [Tyrphostin AG-825],scaled lipid accumulation score,library stock concentration: 12.6 mM,0.042
c1cc(-c2cnn3cc(-c4ccc(OCCN5CCCCC5)cc4)cnc23)ccn1 [Dorsomorphin],scaled lipid accumulation score,[6],≤ 0
same,scaled lipid accumulation score,[2],≤ 0
same,scaled lipid accumulation score,[3],0.557
same,scaled lipid accumulation score,[4],0.469
Cc1cnc(Nc2ccc(OCCN3CCCC3)cc2)nc1Nc1cccc(S(=O)(=O)NC(C)(C)C)c1,scaled lipid accumulation score,[6],0.07
same,scaled lipid accumulation score,[2],0.23
same,scaled lipid accumulation score,[3],0.765
same,scaled lipid accumulation score,[5],0.703
same,scaled lipid accumulation score,[4],0.345 and 0.579
"c1cc(-c2cnn3cc(-c4ccc(OCCN5CCCCC5)cc4)cnc23)ccn1 [AMPK Inhibitor, Compound C]",scaled lipid accumulation score,[5],≤ 0
c1ccc(-c2cnc(Nc3ccc(OCCN4CCCC4)cc3)s2)cc1 [Flt-3 Inhibitor III],scaled lipid accumulation score,[5],1.17 (active)
CCCCC[C@H](O)C/C=C1/C(=O)C[C@H](O)[C@@H]1C/C=C\CCCC(=O)O [.DELTA.12-Prostaglandin D2],scaled lipid accumulation score,[1],≤ 0
CCCCC/C=C\C/C=C\CC/C=C\CCCC(=O)O [Pinolenic Acid],scaled lipid accumulation score,[1],0.009
